Measured values as given in ChEMBL document CHEMBL2218924, “A broad activity screen in support of a chemogenomic map for kinase signalling research and drug discovery” (Biochem J, 2013).

Tests used:
[1] = molecular target: Ephrin type-A receptor 5 (Homo sapiens) (UniProt P54756); conditions: at 1 µM
[2] = molecular target: Ephrin type-A receptor 5 (Homo sapiens) (UniProt P54756); conditions: at 10 µM
[3] = molecular target: T1, Ephrin type-B receptor 1 (Homo sapiens) (UniProt P54762); conditions: at 1 µM
T1 sequence (whole entry): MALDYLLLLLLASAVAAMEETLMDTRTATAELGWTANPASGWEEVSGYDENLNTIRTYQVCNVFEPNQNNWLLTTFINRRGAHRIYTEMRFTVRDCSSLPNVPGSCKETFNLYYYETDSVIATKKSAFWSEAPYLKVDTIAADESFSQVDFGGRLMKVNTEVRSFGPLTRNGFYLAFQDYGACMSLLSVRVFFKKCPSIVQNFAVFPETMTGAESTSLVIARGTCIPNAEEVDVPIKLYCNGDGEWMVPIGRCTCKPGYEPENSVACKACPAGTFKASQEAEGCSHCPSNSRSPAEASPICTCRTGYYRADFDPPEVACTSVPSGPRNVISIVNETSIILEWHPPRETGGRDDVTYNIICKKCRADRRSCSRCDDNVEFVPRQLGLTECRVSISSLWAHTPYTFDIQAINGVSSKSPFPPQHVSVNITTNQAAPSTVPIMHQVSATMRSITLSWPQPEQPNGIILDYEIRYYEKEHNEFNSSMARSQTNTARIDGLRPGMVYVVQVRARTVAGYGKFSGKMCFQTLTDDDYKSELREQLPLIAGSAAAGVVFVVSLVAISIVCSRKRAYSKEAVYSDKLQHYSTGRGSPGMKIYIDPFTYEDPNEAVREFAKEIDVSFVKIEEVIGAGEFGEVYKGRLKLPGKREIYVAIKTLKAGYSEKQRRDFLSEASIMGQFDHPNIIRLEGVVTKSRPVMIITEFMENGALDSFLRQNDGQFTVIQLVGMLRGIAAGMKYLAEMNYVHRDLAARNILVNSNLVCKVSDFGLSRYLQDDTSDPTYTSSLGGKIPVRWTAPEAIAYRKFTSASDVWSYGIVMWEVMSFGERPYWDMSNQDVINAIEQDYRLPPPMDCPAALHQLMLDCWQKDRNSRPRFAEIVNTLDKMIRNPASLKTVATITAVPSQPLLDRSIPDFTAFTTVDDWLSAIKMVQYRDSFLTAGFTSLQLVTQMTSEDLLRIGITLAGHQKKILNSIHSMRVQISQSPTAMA

[4] = molecular target: T2, Ephrin type-B receptor 3 (Homo sapiens) (UniProt P54753); conditions: at 1 µM
T2 sequence (whole entry): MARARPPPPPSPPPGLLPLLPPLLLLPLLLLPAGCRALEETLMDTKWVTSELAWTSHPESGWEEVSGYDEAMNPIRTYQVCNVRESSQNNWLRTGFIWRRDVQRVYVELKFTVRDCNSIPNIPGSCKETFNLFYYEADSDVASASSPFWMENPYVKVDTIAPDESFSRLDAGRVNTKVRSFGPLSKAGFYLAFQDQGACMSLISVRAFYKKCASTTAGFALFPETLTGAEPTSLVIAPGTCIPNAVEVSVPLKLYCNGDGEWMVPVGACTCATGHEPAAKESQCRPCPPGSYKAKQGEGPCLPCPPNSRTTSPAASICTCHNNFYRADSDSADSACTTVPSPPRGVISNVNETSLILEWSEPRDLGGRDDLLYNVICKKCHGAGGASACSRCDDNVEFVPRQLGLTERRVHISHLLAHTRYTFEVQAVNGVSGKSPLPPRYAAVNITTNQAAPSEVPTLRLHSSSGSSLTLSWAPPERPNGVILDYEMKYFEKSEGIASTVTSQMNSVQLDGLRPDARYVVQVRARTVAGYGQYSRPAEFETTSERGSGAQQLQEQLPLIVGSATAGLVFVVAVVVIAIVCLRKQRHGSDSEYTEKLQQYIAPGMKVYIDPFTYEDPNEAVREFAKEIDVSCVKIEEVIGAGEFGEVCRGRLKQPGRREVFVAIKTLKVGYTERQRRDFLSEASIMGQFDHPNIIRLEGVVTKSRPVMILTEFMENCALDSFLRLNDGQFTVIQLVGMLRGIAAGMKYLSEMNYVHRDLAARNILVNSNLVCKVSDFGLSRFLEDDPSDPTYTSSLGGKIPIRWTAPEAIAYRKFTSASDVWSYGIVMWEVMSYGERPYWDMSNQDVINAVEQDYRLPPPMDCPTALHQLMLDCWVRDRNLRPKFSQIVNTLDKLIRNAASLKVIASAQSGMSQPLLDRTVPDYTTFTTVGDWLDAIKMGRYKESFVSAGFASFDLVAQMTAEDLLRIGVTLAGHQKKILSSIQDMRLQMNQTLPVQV

[5] = molecular target: T2, Ephrin type-B receptor 3 (Homo sapiens); conditions: at 10 µM
[6] = molecular target: Focal adhesion kinase 1 (Homo sapiens) (UniProt Q05397); conditions: at 1 µM
Sequence of Focal adhesion kinase 1 (Homo sapiens) (Q05397 2-1052 limits assumed): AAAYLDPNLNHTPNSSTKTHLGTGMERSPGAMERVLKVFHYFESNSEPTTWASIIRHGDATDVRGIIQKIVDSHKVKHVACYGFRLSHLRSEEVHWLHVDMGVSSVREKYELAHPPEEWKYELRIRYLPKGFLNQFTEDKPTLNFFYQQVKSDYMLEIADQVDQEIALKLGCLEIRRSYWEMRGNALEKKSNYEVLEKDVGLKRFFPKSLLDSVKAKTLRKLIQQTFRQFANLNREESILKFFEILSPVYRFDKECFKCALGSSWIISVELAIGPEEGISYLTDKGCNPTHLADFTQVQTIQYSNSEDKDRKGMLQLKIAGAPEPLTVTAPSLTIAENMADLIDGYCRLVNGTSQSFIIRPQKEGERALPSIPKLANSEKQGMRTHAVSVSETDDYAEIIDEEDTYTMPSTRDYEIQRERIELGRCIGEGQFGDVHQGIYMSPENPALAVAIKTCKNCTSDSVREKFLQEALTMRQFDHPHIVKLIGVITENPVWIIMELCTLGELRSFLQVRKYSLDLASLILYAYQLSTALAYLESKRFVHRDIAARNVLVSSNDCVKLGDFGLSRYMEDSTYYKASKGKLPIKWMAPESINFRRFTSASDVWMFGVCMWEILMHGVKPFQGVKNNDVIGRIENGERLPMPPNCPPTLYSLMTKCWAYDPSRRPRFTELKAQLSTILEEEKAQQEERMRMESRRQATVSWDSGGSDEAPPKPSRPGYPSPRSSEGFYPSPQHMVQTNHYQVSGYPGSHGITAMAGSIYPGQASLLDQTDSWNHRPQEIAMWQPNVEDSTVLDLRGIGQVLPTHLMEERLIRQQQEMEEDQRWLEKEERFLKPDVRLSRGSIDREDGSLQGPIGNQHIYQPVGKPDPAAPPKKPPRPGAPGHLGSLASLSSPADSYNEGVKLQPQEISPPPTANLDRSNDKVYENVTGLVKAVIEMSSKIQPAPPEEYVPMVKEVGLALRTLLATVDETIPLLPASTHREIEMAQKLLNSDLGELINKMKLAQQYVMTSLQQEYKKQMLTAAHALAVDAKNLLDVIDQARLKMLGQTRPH

[7] = molecular target: Ephrin type-A receptor 4 (Homo sapiens) (UniProt P54764); conditions: at 1 µM
Sequence of Ephrin type-A receptor 4 (Homo sapiens) (P54764 whole entry): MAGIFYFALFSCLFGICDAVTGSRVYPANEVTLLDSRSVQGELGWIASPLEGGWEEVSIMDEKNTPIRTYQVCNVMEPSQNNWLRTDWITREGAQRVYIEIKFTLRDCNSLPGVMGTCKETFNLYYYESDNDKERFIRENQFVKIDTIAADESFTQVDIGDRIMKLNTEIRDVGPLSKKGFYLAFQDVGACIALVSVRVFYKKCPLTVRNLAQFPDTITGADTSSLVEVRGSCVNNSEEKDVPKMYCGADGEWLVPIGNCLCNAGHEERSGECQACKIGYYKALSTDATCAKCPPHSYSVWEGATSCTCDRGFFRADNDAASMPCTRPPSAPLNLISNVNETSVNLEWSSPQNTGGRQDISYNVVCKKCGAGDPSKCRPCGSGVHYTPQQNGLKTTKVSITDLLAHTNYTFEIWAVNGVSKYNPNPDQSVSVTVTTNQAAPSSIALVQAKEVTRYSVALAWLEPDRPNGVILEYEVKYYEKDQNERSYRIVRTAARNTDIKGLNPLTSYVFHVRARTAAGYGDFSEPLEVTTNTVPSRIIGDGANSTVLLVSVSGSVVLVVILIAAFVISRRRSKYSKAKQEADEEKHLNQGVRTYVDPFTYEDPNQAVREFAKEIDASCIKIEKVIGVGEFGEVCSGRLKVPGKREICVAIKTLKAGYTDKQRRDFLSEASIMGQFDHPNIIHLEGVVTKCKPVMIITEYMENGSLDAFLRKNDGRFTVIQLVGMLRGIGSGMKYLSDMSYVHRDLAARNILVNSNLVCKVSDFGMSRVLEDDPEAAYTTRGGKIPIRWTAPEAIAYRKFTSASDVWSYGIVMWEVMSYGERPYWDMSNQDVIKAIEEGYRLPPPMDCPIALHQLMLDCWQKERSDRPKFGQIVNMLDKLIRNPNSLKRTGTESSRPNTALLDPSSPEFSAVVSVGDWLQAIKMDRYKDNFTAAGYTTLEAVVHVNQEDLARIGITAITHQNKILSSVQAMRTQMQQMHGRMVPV

[8] = molecular target: Ephrin type-A receptor 7 (Homo sapiens) (UniProt Q15375); conditions: at 1 µM
Sequence of Ephrin type-A receptor 7 (Homo sapiens) (Q15375 28-998 limits assumed): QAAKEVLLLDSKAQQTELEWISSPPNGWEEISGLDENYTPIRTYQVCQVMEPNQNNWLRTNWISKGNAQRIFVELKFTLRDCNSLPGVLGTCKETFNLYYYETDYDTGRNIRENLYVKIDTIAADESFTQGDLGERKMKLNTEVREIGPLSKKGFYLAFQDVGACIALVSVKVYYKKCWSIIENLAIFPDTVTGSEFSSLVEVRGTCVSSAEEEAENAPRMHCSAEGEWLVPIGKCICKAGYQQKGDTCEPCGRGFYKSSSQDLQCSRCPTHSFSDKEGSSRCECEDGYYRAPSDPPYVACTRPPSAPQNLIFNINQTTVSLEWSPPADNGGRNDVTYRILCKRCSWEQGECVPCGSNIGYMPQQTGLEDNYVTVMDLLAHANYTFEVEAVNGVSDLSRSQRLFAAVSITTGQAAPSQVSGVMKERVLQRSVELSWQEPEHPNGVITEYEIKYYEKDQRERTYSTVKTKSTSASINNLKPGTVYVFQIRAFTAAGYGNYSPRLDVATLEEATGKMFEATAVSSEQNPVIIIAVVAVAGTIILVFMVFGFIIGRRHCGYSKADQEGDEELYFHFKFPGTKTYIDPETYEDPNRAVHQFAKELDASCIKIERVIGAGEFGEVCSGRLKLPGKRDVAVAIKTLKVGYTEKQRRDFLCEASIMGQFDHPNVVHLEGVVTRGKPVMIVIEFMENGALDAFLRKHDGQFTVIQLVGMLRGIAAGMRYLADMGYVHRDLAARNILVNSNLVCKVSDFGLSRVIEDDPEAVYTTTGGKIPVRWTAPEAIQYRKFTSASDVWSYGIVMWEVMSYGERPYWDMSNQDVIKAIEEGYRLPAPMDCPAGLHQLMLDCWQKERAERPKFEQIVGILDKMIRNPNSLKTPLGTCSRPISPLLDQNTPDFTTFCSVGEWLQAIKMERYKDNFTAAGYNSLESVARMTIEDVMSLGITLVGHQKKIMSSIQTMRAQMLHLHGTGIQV

[9] = molecular target: Ephrin type-A receptor 7 (Homo sapiens) (UniProt Q15375); conditions: at 10 µM
[10] = molecular target: T3, Ephrin type-A receptor 8 (Homo sapiens) (UniProt P29322); conditions: at 1 µM
T3 sequence (whole entry): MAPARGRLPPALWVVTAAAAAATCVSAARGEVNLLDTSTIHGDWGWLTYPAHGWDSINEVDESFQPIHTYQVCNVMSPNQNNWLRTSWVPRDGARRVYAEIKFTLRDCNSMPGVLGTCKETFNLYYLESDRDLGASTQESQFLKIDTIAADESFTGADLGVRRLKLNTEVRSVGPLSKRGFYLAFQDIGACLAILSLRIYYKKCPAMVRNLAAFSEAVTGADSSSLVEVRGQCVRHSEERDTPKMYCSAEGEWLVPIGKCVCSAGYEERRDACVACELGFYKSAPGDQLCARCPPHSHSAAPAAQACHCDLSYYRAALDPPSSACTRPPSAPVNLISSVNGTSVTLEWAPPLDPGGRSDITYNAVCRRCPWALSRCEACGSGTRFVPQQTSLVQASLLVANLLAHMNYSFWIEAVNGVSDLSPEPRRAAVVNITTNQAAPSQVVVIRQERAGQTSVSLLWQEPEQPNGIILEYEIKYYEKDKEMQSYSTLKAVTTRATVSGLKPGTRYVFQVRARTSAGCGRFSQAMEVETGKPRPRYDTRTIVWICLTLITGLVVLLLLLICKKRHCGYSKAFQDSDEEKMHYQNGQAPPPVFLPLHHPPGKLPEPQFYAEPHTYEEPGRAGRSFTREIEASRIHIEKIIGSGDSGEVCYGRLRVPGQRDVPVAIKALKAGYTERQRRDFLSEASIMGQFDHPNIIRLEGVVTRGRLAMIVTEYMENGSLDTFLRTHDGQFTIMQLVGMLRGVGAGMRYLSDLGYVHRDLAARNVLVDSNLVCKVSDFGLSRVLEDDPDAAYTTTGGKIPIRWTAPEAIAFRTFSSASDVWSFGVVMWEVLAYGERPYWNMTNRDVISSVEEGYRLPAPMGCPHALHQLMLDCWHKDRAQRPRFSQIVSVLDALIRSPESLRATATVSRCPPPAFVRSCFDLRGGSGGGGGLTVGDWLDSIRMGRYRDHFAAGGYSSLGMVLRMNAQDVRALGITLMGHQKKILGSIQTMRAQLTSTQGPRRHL

[11] = molecular target: T1, Ephrin type-B receptor 1 (Homo sapiens); conditions: at 10 µM

Sequence of Ephrin type-A receptor 5 (Homo sapiens) (P54756 whole entry): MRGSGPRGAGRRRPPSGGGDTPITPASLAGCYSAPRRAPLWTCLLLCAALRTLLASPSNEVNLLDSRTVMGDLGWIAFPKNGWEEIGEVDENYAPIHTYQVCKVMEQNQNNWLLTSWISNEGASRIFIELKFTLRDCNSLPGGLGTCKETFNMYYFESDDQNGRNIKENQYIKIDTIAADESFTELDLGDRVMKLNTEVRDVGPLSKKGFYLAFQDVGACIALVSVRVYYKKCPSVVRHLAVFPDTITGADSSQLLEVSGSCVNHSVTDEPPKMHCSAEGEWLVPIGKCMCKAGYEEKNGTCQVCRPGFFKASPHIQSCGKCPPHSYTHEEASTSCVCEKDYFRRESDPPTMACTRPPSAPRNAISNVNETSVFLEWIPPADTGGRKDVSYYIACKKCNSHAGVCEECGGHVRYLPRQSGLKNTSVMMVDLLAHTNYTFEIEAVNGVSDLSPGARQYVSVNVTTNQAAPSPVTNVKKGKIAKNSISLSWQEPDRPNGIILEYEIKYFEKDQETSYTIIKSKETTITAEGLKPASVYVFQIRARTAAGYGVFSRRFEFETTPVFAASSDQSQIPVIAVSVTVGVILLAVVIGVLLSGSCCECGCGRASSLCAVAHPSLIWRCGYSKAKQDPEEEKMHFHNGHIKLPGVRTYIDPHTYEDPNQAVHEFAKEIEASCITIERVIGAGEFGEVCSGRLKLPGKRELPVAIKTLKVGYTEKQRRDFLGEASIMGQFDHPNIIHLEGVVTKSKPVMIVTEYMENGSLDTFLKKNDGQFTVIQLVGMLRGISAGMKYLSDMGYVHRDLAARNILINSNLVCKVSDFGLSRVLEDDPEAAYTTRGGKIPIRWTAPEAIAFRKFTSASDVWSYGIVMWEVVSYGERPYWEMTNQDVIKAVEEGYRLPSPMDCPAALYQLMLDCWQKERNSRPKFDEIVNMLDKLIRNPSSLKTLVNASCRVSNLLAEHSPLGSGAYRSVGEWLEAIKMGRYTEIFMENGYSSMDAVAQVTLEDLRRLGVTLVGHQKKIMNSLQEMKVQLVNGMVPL

Structure (SMILES): Oc1cccc(-c2nc(N3CCOCC3)c3oc4ncccc4c3n2)c1
- residual activity [1]: 98%
- residual activity [2]: 124%
- residual activity [3]: 95%
- residual activity [4]: 116% (inactive)
- residual activity [5]: 123%
- residual activity [6]: 144%

Structure (SMILES): O=C(NC(NC(=S)Nc1ccc(F)c([N+](=O)[O-])c1)C(Cl)(Cl)Cl)C(c1ccccc1)c1ccccc1 (stereo unspecified)
- residual activity [7]: 96%
- residual activity [1]: 104%
- residual activity [2]: 91%
- residual activity [8]: 102%
- residual activity [9]: 99%
- residual activity [10]: 103%
- residual activity [3]: 97%
- residual activity [11]: 84%
- residual activity [4]: 104% (inactive)
- residual activity [5]: 84%
